# Measurements published in article PMC7862700, “An all-to-all approach to the identification of sequence-specific readers for epigenetic DNA modifications on cytosine”.
# Tests used:
# Assay in all cases: DAPPL (digital affinity profiling via proximity ligation, sequencing); 10 mM Tris-HCl pH 7.5, 50 mM NaCl, 1 mM DTT, 4% glycerol, room temperature, 30 min; GST-TFs on glutathione beads, 16-mer random dsDNA library, 0.1% formaldehyde crosslink after washing; high values mean tight binding
# Details in all cases: protein: recombinant; tags: N-terminal GST; dsDNA, one strand shown
# ELK1 = target: T1, ELK1 (Homo sapiens, UniProt P19419 1-428)
# T1 sequence: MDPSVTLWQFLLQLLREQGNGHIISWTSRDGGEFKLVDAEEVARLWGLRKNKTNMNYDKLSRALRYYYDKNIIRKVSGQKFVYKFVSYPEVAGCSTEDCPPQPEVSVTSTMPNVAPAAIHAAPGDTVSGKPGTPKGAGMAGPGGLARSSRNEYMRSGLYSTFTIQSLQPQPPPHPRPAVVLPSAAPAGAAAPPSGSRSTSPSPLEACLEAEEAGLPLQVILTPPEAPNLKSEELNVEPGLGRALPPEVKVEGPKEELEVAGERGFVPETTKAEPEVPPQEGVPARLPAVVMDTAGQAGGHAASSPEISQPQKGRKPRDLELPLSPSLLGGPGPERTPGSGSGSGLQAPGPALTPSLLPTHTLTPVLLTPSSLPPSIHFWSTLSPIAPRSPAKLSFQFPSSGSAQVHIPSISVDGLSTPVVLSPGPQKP
# Outline: (§1)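 Sequencing on an Illumina NextSeq500 followed washing, crosslinking with 0.1% formaldehyde, proximity ligation (BsaI/T4 ligase, 1 h, 37 °C) and PCR amplification of pools that had been incubated for 30 min at room temperature with 200 nmole of a random double-stranded 16-mer DNA library in Tris/NaCl/DTT/glycerol buffer. Each pool held DNA-barcoded human transcription factors, expressed in yeast as GST fusions and captured on glutathione beads, plus a tag-only sample. Binding signal is a hexamer's read frequency for a factor divided by its frequency in the tag-only sample.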
# SPIC = target: T2, SPIC (Homo sapiens, UniProt Q8N5J4 1-248)
# T2 sequence: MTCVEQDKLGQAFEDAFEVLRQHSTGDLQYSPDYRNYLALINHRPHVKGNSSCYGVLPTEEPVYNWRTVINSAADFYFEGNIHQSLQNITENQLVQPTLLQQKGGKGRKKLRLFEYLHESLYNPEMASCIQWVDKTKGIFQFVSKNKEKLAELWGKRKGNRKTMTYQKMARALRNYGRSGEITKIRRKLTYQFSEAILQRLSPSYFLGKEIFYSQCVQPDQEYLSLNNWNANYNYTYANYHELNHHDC
# Outline: as §1
# ETV7 = target: T3, ETV7 (Homo sapiens, UniProt Q9Y603 1-341)
# T3 sequence: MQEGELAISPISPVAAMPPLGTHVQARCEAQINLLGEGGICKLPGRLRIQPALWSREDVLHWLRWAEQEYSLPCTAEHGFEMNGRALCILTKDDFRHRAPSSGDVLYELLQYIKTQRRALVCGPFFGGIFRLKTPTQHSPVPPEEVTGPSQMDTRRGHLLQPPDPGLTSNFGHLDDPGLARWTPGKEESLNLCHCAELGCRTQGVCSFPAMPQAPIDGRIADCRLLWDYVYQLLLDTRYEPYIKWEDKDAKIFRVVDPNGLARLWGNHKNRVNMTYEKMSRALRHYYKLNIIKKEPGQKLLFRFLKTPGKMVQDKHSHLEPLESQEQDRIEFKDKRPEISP
# Outline: as §1
# ERG = target: T4, ERG (Homo sapiens, UniProt P11308 1-479)
# T4 sequence: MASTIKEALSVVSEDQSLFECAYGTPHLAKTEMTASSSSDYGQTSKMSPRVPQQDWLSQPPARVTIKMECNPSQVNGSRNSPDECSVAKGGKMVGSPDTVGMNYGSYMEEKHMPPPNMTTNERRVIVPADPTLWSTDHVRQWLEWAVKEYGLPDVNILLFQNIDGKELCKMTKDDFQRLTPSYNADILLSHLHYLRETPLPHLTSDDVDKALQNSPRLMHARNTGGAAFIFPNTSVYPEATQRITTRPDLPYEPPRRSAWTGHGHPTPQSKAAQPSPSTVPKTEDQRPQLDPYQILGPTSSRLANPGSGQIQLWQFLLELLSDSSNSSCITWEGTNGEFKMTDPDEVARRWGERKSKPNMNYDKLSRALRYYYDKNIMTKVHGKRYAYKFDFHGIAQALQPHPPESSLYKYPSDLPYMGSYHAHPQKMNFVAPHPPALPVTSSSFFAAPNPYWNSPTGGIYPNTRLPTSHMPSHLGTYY
# Outline: as §1
# EHF = target: T5, EHF (Homo sapiens, UniProt Q9NZC4 1-300)
# T5 sequence: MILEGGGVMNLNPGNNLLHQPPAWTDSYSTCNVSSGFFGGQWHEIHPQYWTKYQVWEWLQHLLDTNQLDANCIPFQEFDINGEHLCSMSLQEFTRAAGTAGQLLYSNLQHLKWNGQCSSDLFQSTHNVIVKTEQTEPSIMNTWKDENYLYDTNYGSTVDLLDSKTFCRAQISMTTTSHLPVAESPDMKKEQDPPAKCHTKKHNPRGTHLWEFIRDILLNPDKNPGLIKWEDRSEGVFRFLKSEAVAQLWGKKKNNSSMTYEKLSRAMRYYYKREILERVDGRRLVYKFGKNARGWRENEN
# Outline: as §1
# ELK4 = target: T6, ELK4 (Homo sapiens, UniProt P28324-2 1-405)
# T6 sequence: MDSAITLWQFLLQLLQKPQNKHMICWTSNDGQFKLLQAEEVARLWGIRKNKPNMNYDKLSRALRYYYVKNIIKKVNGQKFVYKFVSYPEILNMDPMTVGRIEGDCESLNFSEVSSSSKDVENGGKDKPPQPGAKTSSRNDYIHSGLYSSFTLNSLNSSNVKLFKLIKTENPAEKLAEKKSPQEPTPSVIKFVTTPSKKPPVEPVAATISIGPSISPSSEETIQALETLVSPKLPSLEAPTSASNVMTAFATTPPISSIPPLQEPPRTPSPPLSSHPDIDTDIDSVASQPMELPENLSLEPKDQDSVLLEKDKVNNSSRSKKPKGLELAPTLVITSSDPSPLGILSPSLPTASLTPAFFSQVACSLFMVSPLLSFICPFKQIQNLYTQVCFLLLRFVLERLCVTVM
# Outline: as §1
# ETV2 = target: T7, ETV2 (Homo sapiens, UniProt O00321 1-342)
# T7 sequence: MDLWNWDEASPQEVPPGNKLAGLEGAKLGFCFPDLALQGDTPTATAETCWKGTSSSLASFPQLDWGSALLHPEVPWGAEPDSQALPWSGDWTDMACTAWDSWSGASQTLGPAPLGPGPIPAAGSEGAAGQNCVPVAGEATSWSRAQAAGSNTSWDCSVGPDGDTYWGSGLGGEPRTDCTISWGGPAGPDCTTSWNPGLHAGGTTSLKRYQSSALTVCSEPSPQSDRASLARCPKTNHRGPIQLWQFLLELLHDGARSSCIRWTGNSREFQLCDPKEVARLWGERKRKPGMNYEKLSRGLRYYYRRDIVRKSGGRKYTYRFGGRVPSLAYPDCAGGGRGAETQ
# Outline: as §1
# ELF3 = target: T8, ELF3 (Homo sapiens, UniProt P78545 1-371)
# T8 sequence: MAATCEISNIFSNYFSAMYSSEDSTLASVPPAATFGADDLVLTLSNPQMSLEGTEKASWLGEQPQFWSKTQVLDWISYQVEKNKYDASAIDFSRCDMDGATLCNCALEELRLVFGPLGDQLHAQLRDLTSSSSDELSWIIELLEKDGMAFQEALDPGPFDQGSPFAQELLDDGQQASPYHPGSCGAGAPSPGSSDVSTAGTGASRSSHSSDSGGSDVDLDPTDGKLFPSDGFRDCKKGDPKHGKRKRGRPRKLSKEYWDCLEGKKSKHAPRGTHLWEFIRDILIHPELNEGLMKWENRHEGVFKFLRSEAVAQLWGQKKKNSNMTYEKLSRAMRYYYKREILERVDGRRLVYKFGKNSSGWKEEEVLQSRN
# Outline: as §1
# ETV1 = ETV1 (Homo sapiens, UniProt P50549 1-477)
# Sequence of ETV1 (P50549 whole entry): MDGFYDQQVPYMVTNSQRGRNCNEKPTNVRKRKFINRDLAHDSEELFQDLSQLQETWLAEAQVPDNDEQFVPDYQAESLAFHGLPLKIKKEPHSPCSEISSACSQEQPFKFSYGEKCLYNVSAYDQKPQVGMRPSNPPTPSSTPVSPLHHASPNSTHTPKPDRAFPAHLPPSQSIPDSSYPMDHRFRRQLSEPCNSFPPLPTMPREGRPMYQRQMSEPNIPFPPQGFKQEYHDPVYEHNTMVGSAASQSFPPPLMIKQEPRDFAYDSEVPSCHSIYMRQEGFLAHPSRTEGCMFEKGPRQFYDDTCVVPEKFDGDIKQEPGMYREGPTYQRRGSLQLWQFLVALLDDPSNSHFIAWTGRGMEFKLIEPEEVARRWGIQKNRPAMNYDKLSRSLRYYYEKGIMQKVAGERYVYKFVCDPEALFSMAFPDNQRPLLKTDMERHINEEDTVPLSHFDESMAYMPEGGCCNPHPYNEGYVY
# Outline: as §1
# ETV3L = target: T9, ETV3L (Homo sapiens, UniProt Q6ZN32 1-361)
# T9 sequence: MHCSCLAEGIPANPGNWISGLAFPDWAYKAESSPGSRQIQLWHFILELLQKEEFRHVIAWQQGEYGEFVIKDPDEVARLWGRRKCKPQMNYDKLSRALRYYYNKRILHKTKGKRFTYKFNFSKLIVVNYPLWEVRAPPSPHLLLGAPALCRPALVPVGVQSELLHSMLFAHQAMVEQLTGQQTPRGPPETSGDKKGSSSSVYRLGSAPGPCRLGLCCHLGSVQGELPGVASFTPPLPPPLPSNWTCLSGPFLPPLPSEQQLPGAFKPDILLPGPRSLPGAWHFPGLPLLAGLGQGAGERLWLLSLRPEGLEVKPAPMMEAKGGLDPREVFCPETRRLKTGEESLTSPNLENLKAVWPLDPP
# Outline: as §1
# SPDEF = target: T10, SPDEF (Homo sapiens, UniProt O95238 1-335)
# T10 sequence: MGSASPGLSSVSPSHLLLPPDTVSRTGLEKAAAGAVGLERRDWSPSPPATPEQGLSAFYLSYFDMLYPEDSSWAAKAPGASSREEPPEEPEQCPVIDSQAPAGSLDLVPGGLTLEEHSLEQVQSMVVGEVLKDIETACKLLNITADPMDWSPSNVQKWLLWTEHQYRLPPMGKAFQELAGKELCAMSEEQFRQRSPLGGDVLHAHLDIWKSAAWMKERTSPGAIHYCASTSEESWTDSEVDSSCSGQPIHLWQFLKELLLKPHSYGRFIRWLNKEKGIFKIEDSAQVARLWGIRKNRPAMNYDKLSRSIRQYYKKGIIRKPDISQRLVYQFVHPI
# Outline: as §1
# ETV3 = target: T11, ETV3 (Homo sapiens, UniProt P41162-2 1-143)
# T11 sequence: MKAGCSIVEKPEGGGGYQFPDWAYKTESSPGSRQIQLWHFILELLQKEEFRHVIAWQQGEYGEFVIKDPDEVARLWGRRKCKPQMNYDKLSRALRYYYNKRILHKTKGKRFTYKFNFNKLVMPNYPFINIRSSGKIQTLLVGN
# Outline: as §1
Sequence,binding signal (ELK1),binding signal (SPIC),binding signal (ETV7),binding signal (ERG),binding signal (EHF),binding signal (ELK4),binding signal (ETV2),binding signal (ELF3),binding signal (ETV1),binding signal (ETV3L),binding signal (SPDEF),binding signal (ETV3)
GACATG,"1.01 fold enrichment (6-mer frequency, TF over GST control)","1.1 fold enrichment (6-mer frequency, TF over GST control)","1.03 fold enrichment (6-mer frequency, TF over GST control)",–,–,–,–,–,–,–,–,–
AGGTCC,–,"1.2 fold enrichment (6-mer frequency, TF over GST control)",–,"1.02 fold enrichment (6-mer frequency, TF over GST control)","1.05 fold enrichment (6-mer frequency, TF over GST control)","1.02 fold enrichment (6-mer frequency, TF over GST control)","1.08 fold enrichment (6-mer frequency, TF over GST control)","1.07 fold enrichment (6-mer frequency, TF over GST control)","1.05 fold enrichment (6-mer frequency, TF over GST control)","1.03 fold enrichment (6-mer frequency, TF over GST control)","1.24 fold enrichment (6-mer frequency, TF over GST control)","1.03 fold enrichment (6-mer frequency, TF over GST control)"
